Measurements published in the supplement of paper PMC11732987, “Enantioselective OTUD7B fragment discovery through chemoproteomics screening and high-throughput optimisation” (Communications Chemistry, 2025).

Legend:
Test in all cases: log2 ratio of Biotin-Ahx-Ub-VS probe labelling (fragment/DMSO); higher = less target engagement (more negative = stronger competition), active = hit call of the paper (q ≤ 0.05, log2 ratio ≤ -1)
Conditions in all cases: compound concentration: 200 uM; treatment time: 3 h
USP34 = USP34 (UniProt Q70CQ2)
Sequence of USP34 (Q70CQ2 whole entry, the tested form may be a part): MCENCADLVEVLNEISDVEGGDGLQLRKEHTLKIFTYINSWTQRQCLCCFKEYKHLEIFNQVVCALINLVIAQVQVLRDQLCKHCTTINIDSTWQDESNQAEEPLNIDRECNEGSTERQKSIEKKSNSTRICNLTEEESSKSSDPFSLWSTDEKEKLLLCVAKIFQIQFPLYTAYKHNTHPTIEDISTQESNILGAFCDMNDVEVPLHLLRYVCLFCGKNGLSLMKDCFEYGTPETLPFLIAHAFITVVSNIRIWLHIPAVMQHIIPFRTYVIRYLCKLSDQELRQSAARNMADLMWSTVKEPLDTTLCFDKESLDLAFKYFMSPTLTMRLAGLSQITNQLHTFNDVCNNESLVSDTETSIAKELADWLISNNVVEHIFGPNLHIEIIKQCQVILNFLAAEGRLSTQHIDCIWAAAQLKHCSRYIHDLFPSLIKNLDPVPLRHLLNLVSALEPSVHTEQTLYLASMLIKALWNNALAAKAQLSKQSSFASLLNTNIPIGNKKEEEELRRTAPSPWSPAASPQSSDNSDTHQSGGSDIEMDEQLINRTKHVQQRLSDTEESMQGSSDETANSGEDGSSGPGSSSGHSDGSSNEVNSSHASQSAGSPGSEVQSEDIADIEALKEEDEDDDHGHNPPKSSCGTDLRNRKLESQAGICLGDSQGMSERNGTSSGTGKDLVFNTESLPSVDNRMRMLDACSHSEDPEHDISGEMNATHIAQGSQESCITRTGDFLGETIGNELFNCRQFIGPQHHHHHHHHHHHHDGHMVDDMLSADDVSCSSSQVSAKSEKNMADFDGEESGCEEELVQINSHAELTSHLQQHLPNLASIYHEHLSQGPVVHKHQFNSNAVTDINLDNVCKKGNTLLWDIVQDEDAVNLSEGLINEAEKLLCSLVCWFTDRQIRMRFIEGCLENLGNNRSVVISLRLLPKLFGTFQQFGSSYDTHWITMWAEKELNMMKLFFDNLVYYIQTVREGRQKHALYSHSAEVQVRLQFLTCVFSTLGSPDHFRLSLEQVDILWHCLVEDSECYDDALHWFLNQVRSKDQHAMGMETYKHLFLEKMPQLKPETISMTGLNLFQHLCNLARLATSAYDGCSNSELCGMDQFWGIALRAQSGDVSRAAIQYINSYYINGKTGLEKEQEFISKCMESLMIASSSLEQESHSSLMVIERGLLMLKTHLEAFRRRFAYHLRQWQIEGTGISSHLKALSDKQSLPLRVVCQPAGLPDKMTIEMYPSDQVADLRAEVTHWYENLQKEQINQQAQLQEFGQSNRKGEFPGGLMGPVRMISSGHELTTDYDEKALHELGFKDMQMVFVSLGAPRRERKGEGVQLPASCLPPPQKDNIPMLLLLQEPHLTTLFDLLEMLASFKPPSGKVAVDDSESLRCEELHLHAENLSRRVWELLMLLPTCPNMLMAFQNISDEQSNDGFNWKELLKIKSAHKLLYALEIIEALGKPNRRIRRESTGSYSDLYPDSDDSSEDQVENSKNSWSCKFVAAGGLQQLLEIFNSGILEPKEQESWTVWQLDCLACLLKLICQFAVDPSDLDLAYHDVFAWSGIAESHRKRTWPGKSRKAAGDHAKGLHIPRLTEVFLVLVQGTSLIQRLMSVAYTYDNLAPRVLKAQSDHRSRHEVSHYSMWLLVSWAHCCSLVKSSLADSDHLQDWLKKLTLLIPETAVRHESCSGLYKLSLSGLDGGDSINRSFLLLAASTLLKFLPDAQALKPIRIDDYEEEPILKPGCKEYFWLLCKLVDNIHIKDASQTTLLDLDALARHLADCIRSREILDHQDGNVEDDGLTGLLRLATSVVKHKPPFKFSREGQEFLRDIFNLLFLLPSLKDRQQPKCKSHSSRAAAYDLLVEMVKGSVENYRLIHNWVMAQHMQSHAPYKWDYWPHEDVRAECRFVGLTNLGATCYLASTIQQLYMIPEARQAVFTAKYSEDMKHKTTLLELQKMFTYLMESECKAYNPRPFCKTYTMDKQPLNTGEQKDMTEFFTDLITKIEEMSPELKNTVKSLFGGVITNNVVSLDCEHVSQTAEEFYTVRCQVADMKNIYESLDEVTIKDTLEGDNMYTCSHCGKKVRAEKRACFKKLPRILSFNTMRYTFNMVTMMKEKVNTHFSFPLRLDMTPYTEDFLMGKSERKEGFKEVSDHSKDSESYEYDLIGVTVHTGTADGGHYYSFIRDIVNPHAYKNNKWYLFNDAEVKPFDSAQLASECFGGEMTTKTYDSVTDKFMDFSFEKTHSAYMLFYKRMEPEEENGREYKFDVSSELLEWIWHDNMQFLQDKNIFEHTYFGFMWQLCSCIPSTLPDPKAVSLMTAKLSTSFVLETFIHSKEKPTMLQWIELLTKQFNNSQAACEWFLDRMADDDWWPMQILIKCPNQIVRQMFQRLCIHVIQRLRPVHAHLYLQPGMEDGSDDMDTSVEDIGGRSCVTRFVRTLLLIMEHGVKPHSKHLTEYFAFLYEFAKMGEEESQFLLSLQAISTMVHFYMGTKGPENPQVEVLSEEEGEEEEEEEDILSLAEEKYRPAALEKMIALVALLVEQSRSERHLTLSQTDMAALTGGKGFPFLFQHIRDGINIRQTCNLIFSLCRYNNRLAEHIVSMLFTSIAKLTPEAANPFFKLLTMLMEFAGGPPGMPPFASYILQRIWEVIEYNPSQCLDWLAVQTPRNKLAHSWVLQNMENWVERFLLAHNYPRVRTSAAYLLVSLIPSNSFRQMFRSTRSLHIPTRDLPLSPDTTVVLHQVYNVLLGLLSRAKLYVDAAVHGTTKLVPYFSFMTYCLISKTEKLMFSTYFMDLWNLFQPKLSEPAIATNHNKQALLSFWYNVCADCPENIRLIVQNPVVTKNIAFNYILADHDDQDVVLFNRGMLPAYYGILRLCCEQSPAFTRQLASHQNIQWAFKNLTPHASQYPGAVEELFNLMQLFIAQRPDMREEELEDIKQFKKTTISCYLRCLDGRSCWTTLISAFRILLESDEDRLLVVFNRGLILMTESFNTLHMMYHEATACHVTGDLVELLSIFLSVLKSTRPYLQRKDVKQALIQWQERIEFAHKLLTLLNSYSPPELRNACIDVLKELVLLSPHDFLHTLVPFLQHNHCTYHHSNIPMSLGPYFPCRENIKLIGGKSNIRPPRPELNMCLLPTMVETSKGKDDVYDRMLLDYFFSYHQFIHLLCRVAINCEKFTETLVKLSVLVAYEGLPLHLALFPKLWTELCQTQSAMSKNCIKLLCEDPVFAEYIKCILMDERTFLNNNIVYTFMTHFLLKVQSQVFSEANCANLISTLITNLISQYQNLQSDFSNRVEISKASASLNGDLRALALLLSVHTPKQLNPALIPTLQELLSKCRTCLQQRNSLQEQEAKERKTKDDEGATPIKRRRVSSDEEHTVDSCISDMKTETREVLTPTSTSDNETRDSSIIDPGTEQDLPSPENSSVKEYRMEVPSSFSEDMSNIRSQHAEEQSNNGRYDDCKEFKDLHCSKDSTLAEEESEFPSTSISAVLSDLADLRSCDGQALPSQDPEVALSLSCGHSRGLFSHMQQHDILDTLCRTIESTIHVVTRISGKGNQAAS
How it was run: (§1)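 Fragment (200 µM) or vehicle was incubated for 3 h with triplicate HEK293T lysate samples of 495 µg, which were then treated with Biotin-Ahx-Ub-VS at 0.5 µM final for 1 h. Labelled DUBs were enriched on NeutrAvidin, digested with LysC and trypsin, and analysed by diaPASEF LC-MS/MS. Values are average log2 fragment/vehicle ratios from an unpaired t-test on global-median-normalised Spectronaut label-free quantities, using proteins with ≥2 unique peptides.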

USP36 = target: T1, USP36 (UniProt Q9P275)
T1 sequence (whole entry): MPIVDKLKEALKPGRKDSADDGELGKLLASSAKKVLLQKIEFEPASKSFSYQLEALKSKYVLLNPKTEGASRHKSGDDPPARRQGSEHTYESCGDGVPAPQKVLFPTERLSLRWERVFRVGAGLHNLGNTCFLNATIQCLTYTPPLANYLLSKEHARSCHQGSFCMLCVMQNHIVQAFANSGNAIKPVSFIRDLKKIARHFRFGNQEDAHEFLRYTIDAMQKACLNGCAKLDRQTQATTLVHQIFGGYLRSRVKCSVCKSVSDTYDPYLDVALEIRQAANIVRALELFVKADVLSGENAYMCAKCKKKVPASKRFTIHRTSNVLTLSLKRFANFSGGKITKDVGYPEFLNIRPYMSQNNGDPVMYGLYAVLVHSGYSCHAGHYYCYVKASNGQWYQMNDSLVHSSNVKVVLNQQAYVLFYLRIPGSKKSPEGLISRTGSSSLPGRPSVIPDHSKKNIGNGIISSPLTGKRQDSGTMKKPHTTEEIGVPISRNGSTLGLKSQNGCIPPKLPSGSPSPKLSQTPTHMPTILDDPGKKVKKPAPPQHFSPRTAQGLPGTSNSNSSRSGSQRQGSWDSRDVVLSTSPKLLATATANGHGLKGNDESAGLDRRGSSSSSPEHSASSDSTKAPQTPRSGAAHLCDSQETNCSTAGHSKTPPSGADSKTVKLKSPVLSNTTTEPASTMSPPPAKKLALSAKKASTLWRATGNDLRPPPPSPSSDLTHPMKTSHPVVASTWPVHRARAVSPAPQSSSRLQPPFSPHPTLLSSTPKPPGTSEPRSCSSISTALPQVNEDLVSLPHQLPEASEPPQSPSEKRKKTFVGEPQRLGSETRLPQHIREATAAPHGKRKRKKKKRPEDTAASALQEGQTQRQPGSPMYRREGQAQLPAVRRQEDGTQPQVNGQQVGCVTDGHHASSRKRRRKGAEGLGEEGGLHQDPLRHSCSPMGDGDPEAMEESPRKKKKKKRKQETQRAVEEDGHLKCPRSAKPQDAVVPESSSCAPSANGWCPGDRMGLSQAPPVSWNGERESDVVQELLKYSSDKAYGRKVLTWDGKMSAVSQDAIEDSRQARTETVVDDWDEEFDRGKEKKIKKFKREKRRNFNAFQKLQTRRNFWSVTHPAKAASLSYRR
How it was run: as §1

USP38 = target: T2, USP38 (UniProt Q8NB14)
T2 sequence (whole entry): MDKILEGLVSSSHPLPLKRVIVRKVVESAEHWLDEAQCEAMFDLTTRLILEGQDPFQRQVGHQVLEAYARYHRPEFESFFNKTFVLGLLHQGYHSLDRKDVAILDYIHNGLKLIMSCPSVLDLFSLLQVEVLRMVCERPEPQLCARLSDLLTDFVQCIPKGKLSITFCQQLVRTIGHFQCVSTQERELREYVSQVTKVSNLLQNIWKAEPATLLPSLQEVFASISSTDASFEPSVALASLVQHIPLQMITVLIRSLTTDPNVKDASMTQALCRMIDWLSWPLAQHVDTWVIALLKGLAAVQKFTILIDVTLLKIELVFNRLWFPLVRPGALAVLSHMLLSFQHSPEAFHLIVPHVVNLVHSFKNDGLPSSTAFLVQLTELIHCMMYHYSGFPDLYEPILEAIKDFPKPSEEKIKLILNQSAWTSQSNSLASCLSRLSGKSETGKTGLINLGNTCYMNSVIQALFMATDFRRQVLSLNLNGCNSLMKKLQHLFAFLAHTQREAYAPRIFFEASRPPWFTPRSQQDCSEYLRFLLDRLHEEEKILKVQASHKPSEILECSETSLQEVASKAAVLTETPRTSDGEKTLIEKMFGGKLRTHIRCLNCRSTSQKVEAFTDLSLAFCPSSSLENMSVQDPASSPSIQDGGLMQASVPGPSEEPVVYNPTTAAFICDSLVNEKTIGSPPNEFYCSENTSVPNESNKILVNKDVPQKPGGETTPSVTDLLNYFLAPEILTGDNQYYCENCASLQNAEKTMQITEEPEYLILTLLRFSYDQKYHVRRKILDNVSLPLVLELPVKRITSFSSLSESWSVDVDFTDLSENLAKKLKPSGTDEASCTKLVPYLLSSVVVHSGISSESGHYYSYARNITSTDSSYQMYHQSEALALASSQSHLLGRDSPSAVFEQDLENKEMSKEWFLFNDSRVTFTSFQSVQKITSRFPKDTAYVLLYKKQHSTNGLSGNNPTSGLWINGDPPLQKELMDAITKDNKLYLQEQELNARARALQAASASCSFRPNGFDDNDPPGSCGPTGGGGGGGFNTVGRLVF
How it was run: as §1

USP39 = target: T3, USP39 (UniProt Q53GS9)
T3 sequence (whole entry): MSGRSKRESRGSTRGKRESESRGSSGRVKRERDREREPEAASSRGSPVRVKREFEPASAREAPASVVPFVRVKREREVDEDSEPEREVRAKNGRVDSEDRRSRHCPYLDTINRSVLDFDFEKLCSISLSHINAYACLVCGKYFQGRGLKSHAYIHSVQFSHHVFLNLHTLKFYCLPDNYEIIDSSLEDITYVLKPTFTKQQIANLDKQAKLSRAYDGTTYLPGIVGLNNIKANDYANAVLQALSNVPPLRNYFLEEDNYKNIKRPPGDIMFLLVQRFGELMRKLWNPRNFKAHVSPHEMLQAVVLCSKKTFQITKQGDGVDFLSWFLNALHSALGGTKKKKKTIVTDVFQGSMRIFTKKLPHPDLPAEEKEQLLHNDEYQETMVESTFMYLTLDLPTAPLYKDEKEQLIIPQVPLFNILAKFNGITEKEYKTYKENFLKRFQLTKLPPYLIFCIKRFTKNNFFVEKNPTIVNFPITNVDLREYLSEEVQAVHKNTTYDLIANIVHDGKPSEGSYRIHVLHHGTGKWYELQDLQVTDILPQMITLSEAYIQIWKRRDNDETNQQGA
How it was run: as §1

USP4 = target: T4, USP4 (UniProt Q13107)
T4 sequence (whole entry): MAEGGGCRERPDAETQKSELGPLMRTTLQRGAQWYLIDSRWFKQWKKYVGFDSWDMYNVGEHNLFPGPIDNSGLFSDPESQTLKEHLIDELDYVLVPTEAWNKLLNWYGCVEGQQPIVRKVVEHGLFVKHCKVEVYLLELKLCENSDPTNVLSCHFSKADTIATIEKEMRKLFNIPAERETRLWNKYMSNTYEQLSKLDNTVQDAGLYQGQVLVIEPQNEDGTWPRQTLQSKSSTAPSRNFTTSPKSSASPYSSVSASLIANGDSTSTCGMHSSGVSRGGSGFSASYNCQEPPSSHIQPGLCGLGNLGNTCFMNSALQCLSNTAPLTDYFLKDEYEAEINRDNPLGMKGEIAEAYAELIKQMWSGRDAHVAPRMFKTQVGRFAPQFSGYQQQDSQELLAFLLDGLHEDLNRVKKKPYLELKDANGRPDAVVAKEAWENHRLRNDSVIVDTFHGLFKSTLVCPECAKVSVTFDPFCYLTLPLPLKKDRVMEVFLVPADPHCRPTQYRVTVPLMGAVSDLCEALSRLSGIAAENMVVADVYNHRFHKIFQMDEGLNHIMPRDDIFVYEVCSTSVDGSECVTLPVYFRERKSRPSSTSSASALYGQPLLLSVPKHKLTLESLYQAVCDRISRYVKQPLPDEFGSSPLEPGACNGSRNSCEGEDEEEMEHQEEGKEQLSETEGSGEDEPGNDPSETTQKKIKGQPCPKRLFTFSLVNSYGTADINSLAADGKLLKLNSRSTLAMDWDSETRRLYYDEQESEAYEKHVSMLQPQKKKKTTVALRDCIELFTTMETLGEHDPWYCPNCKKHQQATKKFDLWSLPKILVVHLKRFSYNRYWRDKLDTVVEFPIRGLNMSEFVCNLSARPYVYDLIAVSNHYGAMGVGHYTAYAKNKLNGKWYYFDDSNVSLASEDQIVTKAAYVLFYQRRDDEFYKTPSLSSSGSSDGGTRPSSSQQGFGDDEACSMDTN
How it was run: as §1

Measured: log2 ratio of Biotin-Ahx-Ub-VS probe labelling

Cl.O=C(CCl)N1CCCC(c2ncc[nH]2)C1 (stereo not given)
inactive: USP34 0.00166 | USP36 0.0764 | USP38 -0.0133 | USP39 0.00979 | USP4 0.124
